The target in assay [1] is Lysosomal acid glucosylceramidase (Homo sapiens) (UniProt P04062). The assay can be described thus: Glucocerebrosidase-p2 (AID 348; in the data active = potency below about 10 µM; note: potency is the fitted concentration of half-maximal effect). To be noted: purified GBA, blue fluorogenic substrate, 40 min. The essentials: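 Normal human glucocerebrosidase (0.2 nM) with blue fluorogenic substrate (80 uM final) in citrate/phosphate pH 5.9 with 10mM sodium taurocholate, 0.01% tween-20; 40 min RT, NaOH/glycine stop; fluorescence Ex 365/Em 440; AC50 from a titration from 0.6 nM upwards.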

Assay [2] can be described thus: AP1 Signaling Pathway (AID 357).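 Note: ME-180 reporter cells stimulated with EGF at its EC50 level; % is set by controls: 0 for no effect and ±100 for the full control effect.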 To be noted: ME-180 AP-1-bla reporter, EGF-induced, beta-lactamase ratio, 5 h; at 7.69 µM (top of the series) unless noted. The essentials:
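Beta-lactamase reporter under AP-1 response element, ME-180 background. Stimulus: EC50 EGF. Compound exposure 5 h, 37 °C. Detection: CCF4, 2.5 h RT, 460/530 nm. Values: AC50 from titration.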

Assay [3] has as its target Cytochrome P450 1A2 (Homo sapiens) (UniProt P05177). The assay can be described thus: p450-cyp1a2 (AID 410; calls by dose curve; note: potency is the fitted concentration of half-maximal effect;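 for activity change, negative = inhibition: -100% = full effect of reference inhibitor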). The essentials: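 20nM CYP1A2, 100uM Luciferin-ME (=Km), 100mM KPO4; cpd 10 min RT; +NADPH regen, 60 min RT; stop/detect 20 min; luminescence. Normalized to furafylline 57 uM = full inhibition.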
A short description of assay [4]: NFAT Signaling Pathway (AID 444).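 Note: carbachol stimulus at about its EC50 of 1 µM final; % is set by controls: 0 for no effect and ±100 for the full control effect.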 To be noted: Jurkat NFAT-bla M1, carbachol, beta-lactamase ratio, 5 h; at 7.69 µM (top of the series) unless noted. The method in brief: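 Read-out: CCF4 FRET ratio (460 nm/530 nm) after 1 h RT dye loading, used for %activity and AC50 from titration series. Cells: Jurkat NFAT-β-lactamase/M1 line, treated with compound plus 1 uM carbachol for 5 h, 37 °C.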

The nature of assay [5]: Stat Signaling Pathway (AID 446).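 Note: ME-180 cervical cancer cells given 40 pM IL-6 alongside compound; SIE-controlled beta-lactamase reporter measured as 460/530 nm FRET emission ratio; % is set by controls: 0 for no effect and ±100 for the full control effect.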 To be noted: ME-180 SIE beta-lactamase reporter, IL-6 stimulated, 5 h; at 7.69 µM (top of the series) unless noted. The essentials:
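Emission at 460 and 530 nm (excitation 405 nm) reports SIE-controlled beta-lactamase in ME-180 cells. Cells received compound with 40 pM IL-6 for 5 hrs at 37 C; data scaled between 300 pM IL-6 and 125 nM JAK-inhibitor controls.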

Assay [6] concerns the target Glucocorticoid receptor (Homo sapiens) (UniProt P04150). The assay can be described thus: GR-GFP Redistribution (AID 450;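 active = compounds whose dose series gives a full or clear partial fitted curve of increased nuclear translocation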; note: potency is the fitted concentration of half-maximal effect). The conditions noted are these: U2OS GR-GFP nuclear translocation, laser cytometry, 2 h.
Assay [7] has the same target. The assay can be described thus: GR-EFC Redistribution (AID 451; calls by dose curve; note: potency is the fitted concentration of half-maximal effect). The conditions noted are these: CHO-K1 GR-EFC translocation, beta-gal luminescence, 2 h. The method in brief:
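Translocation of GR-ED fusion to nuclear EA restores b-gal, read by luminescence after 1 h room-temperature detection. Engineered CHO-K1 biosensor cells, 1,000/well, exposed 2 h at 37 C to titrations up to 46 uM final.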

Assay [8] has as its target Mitogen-activated protein kinase 10 (Mus musculus) (UniProt Q61831). The assay can be described thus: JNK3 AlphaScreen Assay (AID 530).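 Note: kinase came from lysate of stimulated human HepG2 cells; signal reports phosphorylation of biotinylated GST-cJun 1-79 at Ser73 with 10 µM ATP; % is set by controls: 0 for no effect and ±100 for the full control effect.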 The essentials:
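Kinase buffer: 20 mM Tris-HCl pH 7.6, 10 mM MgCl2, 1 mM DTT, 0.1 mM Na3VO4, 0.01% Tween-20; ATP 10 uM. Substrate biotin-GST-cJun(1-79), enzyme from activated HepG2 lysates. Detection by Ser73 phospho-antibody AlphaScreen.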

Assay [9] in a line: Confirmation and Secondary Assay for Modulators of Hemoglobin Beta Chain Splicing at IVS2 654 locus (AID 910; active = well fitted curve in the direction sought with a large enough effect; an effect the other way counts as inactive or inconclusive;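 note: HeLa cells stably carrying EGFP split by mutant beta-globin IVS2-654 intron; per-well total GFP intensity by laser scanning cytometry after 2-day treatment; % of control where 0% means no effect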). The essentials:
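Readout: per-well total peak green fluorescence (488 nm ex, 500–520 nm em) from objects 5–250 µm, reflecting correct splicing of an EGFP-654 reporter. Compounds were applied for 2 days at 37 °C to overnight-plated HeLa EGFP-654 cells; controls were DMSO and 500 nM IVS2-654 PNA.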

Assay [10] is described as follows: Confirmation and Secondary Assay for Modulators of Hemoglobin Beta Chain Splicing at IVS2 705 locus (AID 930; active = well fitted curve in the direction sought with a large enough effect; an effect the other way counts as inactive or inconclusive;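 note: HeLa cells stably expressing the EGFP-705 splicing reporter; GFP fluorescence per well restored by corrected splicing of the IVS2-705 intron in EGFP; % of control where 0% means no effect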). The method in brief: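 Per-well GFP, captured at 1 x 8 µm resolution with 488 nm excitation, served as the read-out for HeLa EGFP-705 cells incubated 2 days with test compound versus DMSO.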
The nature of assay [11]: qHTS Assay for Lipid Storage Modulators (AID 1519; calls by dose curve). To be noted: Drosophila S3 cells, BODIPY lipid droplet/cell ratio, laser cytometry, cells loaded with oleic acid; for activity change, negative = inhibition: at 57.5 µM (top of the series). The essentials: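 Cells seeded at 5,000 per well were treated with compounds over a concentration series and loaded with oleic acid (400 uM, as added). Lipid droplet fluorescence (488 nm excitation, 500-530 nm channel) was read by laser-scanning cytometry and normalized to 20 uM Triacsin C.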

Assay [12] addresses Ubiquitin carboxyl-terminal hydrolase 1 (Homo sapiens) (UniProt O94782). Description: Inhibitors of USP1/UAF1: Pilot qHTS (AID 504865; active = well fitted curve in the direction sought with a large enough effect; an effect the other way counts as inactive or inconclusive;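 note: rhodamine fluorescence freed from ubiquitin-rhodamine substrate followed over time; top concentration of the series differs between compounds; % is set by controls: 0 for no effect and ±100 for the full control effect; nearly all actives have a fitted effect of over 35% in size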). The method in brief: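 Deubiquitinase activity followed as kinetic rhodamine fluorescence release from 150 nM Ub-Rho. 1 nM USP1/UAF1 with compound, after 15 min room-temperature preincubation, in HEPES pH 7.8 buffer containing TCEP, EDTA, BSA and Tween-20.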
For orientation: Quantitative high-throughput screening tests each substance at several concentrations.

A short description of assay [13]: Primary qHTS for small molecule stabilizers of the endoplasmic reticulum resident proteome: Secreted ER Calcium Modulated Protein (SERCaMP) assay (AID 1508630; active = well fitted curve in the direction sought with a large enough effect; an effect the other way counts as inactive or inconclusive; note: % is set by controls: 0 for no effect and ±100 for the full control effect). The essentials: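 The SH-SY5Y reporter protocol was run at 3 concentrations up to 38.3 uM (primary) or 11 concentrations (follow-up): 16 h compound, 100 nM thapsigargin for 4 h, then extracellular luciferase luminescence.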

The target in assay [14] is 3',5'-cyclic-AMP phosphodiesterase 4B (Homo sapiens) (UniProt Q07343). Description: qHTS Assay for Inhibitors of PDE-IV (AID 607; active = well fitted activation curve with a large enough effect in the main read-out, with a control signal flat, not every such curve was filed as active; note: % of control where 0% means no effect). The essentials:
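The readout is membrane depolarisation from a cAMP-sensing CNG channel, detected with a potential dye at ex 535/em 590. Cells were HEK293-derived (endogenous PDE-IV) at 1000 cells/well, titrated up to 22.9 uM final.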

The target in assay [15] is Cytochrome P450 3A4 (Homo sapiens) (UniProt P08684). Description: qHTS Assay for Activators of Cytochrome P450 3A4 (AID 885; active = well fitted curve in the direction sought with a large enough effect; an effect the other way counts as inactive or inconclusive; note: nearly all actives have a fitted effect of over 65% in size). The method in brief:
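Activators are scored by enhanced luminescence from CYP3A4 conversion of luciferin-PPXE (25uM, equal to KM) to luciferin, after 60 min at RT with an NADPH-regenerating system.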

The nature of assay [16]: qHTS Assay for Identification of Small Molecule Agonists for Hypoxia Response Element Signaling Pathway (AID 914; active = well fitted activation curve with a large enough effect in the signal ratio, with a control signal flat, not every such curve was filed as active; the % refers to the signal ratio; note: potency is the fitted concentration of half-maximal effect). To be noted: ME-180 (cervical carcinoma) HRE-bla reporter, beta-lactamase ratio, CoCl2, 17 h; activation: stronger effect = higher value. The essentials:
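In Opti-MEM containing 0.5% dialyzed FBS and 10 mM HEPES, ME-180 HRE-bla cells received a compound titration and EC50 CoCl2. They were incubated 17 hours, then CCF4-loaded 2.5 hours at room temperature before ratio reading.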

Assay [17] deals with Cytochrome P450 3A4 (Homo sapiens) (UniProt P08684). The assay can be described thus: qHTS Assay for Inhibitors and Substrates of Cytochrome P450 3A4 (AID 884; active = well fitted curve in the direction sought with a large enough effect; an effect the other way counts as inactive or inconclusive; note: potency is the fitted concentration of half-maximal effect; nearly all actives have a fitted effect of over 50% in size). The essentials:
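Luminescent readout of luciferin produced by CYP3A4 (20 nM) dealkylation of Luciferin-PPXE, 25 uM (its KM). NADPH-driven reaction ran 60 min at RT after 10 min compound preincubation; data scaled to 57 uM ketoconazole as 100% inhibition.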

Setting [18] is: measured here: cell count channel max response.
[19] abbreviates: measured here: lipid channel max response.

The structures appear in SMILES notation. Records with an inconclusive call do not appear. Activity calls are given as the source filed them. Unless noted, calls come from the whole dose curve; as a rule, active = well fitted curve in either direction with a large enough effect (not every such curve was filed as active); inconclusive = small, poorly fitted or top-dose-only effect, or another doubt; inactive = flat fitted curve, though single readings scatter. Bounds are passed on as bounds.

Ubiquitin carboxyl-terminal hydrolase 1 (Homo sapiens), sequence (O94782 whole entry, looked up): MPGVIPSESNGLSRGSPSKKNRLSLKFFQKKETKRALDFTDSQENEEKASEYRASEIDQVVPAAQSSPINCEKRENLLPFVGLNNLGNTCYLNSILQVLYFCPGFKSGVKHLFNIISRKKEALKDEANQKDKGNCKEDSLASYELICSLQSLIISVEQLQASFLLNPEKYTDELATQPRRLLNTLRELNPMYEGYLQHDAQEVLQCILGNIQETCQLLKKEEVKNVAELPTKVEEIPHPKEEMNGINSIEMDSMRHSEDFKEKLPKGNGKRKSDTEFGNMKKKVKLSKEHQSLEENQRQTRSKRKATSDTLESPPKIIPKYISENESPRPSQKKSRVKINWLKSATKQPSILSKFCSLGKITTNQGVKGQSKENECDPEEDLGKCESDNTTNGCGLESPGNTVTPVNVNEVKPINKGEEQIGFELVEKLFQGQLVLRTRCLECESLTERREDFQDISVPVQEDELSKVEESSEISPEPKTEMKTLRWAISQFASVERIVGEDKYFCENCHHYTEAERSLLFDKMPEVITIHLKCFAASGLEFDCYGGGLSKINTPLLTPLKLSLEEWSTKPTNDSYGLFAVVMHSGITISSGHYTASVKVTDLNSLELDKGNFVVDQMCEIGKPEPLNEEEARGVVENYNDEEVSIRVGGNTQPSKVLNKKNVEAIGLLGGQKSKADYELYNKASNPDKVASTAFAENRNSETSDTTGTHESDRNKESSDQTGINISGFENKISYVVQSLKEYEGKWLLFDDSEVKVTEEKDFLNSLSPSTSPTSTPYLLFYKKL
Cytochrome P450 3A4 (Homo sapiens), sequence (P08684 whole entry, looked up): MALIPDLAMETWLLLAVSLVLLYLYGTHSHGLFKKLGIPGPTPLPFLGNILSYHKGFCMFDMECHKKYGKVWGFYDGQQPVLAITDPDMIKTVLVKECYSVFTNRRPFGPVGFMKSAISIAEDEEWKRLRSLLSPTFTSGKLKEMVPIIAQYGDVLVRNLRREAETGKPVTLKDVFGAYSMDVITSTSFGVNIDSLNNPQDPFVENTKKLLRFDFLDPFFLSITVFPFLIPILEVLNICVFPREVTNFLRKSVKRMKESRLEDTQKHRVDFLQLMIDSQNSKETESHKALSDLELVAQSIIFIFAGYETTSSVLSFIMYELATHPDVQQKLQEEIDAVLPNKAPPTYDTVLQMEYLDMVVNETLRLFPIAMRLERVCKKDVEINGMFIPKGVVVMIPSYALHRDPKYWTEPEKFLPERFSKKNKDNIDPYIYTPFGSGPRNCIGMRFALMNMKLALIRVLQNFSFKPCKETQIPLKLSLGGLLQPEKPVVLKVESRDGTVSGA
Lysosomal acid glucosylceramidase (Homo sapiens), sequence (P04062 whole entry, looked up): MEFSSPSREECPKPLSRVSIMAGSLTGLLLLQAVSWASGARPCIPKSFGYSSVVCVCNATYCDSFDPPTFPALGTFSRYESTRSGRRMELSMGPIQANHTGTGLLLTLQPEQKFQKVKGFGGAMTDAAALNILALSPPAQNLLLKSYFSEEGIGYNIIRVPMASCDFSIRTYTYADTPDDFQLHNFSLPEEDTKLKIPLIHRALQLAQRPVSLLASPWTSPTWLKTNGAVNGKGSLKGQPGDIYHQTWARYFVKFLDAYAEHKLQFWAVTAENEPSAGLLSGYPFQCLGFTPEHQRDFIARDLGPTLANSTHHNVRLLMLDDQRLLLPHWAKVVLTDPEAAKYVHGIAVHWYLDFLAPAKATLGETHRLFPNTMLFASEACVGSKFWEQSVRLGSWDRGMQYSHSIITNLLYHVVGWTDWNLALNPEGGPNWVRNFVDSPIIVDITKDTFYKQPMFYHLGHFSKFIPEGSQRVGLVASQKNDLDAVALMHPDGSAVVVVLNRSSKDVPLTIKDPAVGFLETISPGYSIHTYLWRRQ
Cytochrome P450 1A2 (Homo sapiens), sequence (P05177 whole entry, looked up): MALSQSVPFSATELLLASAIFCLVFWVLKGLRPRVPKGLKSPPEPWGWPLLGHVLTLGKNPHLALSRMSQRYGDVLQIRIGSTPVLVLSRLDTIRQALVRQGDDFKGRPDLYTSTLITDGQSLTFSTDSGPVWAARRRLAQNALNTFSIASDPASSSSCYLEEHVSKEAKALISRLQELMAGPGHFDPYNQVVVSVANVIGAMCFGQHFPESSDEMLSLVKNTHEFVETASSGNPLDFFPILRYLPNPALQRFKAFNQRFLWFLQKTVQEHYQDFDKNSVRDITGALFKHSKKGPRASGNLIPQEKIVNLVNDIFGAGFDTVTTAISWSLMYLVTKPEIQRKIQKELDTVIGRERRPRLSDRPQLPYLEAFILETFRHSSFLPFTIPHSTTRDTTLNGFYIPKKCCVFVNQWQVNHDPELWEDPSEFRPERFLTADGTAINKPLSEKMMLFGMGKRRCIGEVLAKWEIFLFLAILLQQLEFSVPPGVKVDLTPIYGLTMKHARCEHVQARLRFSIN
3',5'-cyclic-AMP phosphodiesterase 4B (Homo sapiens), sequence (Q07343 whole entry, looked up): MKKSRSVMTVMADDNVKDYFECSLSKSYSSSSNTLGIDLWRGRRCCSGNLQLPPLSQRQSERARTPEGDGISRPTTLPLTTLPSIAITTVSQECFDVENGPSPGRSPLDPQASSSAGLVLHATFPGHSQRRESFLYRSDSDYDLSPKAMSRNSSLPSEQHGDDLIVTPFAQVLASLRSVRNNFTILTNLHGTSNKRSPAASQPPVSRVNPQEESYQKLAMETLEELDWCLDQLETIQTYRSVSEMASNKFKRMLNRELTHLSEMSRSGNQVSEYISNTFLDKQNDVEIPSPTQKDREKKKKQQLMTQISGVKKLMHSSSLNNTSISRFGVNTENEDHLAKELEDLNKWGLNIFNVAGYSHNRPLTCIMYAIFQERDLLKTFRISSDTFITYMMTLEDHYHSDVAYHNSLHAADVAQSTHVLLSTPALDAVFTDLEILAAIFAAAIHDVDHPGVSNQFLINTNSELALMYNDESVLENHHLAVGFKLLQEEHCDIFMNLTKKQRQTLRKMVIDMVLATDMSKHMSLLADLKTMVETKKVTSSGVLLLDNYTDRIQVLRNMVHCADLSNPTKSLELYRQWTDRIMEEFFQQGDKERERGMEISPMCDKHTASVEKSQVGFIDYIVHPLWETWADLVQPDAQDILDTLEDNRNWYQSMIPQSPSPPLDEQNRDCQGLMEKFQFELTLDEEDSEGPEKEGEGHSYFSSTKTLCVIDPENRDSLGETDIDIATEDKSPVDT
Glucocorticoid receptor (Homo sapiens), sequence (P04150 whole entry, looked up): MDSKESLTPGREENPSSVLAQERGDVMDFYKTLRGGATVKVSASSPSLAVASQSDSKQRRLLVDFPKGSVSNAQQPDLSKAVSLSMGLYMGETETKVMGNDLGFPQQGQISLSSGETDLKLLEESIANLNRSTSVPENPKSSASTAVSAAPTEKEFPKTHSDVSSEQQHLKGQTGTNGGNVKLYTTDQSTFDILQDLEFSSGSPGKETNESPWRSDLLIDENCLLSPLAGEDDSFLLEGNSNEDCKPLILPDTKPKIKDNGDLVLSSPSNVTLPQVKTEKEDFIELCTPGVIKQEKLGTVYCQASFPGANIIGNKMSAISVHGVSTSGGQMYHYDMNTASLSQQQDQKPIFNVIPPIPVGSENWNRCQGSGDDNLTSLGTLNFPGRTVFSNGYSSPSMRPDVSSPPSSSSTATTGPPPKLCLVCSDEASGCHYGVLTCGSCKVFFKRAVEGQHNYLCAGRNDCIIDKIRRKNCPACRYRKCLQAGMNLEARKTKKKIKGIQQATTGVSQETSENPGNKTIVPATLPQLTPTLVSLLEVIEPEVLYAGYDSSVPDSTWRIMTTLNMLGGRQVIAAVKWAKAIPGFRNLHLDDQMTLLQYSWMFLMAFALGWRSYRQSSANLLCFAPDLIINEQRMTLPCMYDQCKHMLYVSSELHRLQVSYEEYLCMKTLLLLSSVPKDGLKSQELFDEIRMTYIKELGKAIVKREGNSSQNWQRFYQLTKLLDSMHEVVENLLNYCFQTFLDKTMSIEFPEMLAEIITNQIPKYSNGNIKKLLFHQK

As to `CN1CCN(c2cc(-c3ccc(N(C)C)cc3)ncn2)CC1`, the Potency in assay [1] is > 11.4 µM (inactive); in assay [3], 2.51 µM (active); in assay [6], > 46 µM (inactive); in [7], > 46 µM (inactive). Moreover, the activity change, negative = inhibition in [2] was -7.42% (inactive); in assay [4] it was -7.21% (inactive); in assay [11] it was 8.21% (inactive). The activity, negative = inhibition in assay [5] was 2.2% (inactive). Besides, the outcome in [8], in [9] and in assay [10] was inactive. Further, the max response came to 7.68% in assay [11] (setting [18]) and 16.4% in assay [11] (setting [19]). Further, the Potency entry in assay [12] and in assay [13] was “inactive” in each case.

For the molecule `c1cncc(CNc2cc(-c3ccc4c(c3)OCO4)ncn2)c1`, the Potency in [1] is > 11.4 µM (inactive); in assay [3] it was 0.251 µM (active); in [6] it was > 46 µM (inactive); in assay [7], > 46 µM (inactive). For the same molecule, the activity change, negative = inhibition in assay [2] is -7.3% (inactive); in assay [4] it was 11.5% (inactive); in assay [11], 11.7% (inactive). Also, the activity, negative = inhibition in assay [5] was 3.19% (inactive). For the same molecule, the molecule was called inactive in [8], in assay [9] and in assay [10]. Moreover, the Potency result in assay [14], in assay [12] and in [13] was “inactive” in each case. The max response was found to be 14% in assay [11] (setting [18]) and 18.9% in assay [11] (setting [19]).

As for `Cc1cnc(CNc2ccnc(-c3ccccc3Cl)n2)cn1`, the Potency in [1] is > 11.4 µM (inactive); in assay [3] it was 12.6 µM (active); in [6], > 46 µM (inactive); in [7] it was > 46 µM (inactive). In addition, the activity change, negative = inhibition is -1.45% (inactive) in assay [2], -3.33% (inactive) in assay [4] and 7.03% (inactive) in assay [11]. Also, the activity, negative = inhibition in [5] was 7.09% (inactive). Besides, the molecule was called inactive in assay [8], in assay [9] and in assay [10]. The Potency result in assay [14], in assay [15], in assay [12] and in assay [13] was “inactive” each time. In addition, the max response in assay [11] (setting [18]) came out at 7.84%; in assay [11] (setting [19]), 16.2%.

Take `CNc1cc(-c2c(C)noc2C)ncn1`: the Potency was > 11.4 µM (inactive) in [1]; 5.01 µM (active) in [3]; > 46 µM (inactive) in [6]; > 46 µM (inactive) in assay [7]; 3.16 µM (active) in assay [16]. Further, the activity change, negative = inhibition was 25.4% (inactive) in [2], 3.01% (inactive) in [4] and 4.96% (inactive) in [11]. Besides, in assay [5], the activity, negative = inhibition is 27.1% (inactive). Besides, the molecule was called inactive in [8]. Further, the Potency entry in assay [14], in [12] and in [13] was “inactive” throughout. Moreover, the max response came to 25.8% in assay [11] (setting [18]) and 27.2% in assay [11] (setting [19]).

`COc1ccc2[nH]cc(CCNc3cc(-c4ccccc4C(F)(F)F)ncn3)c2c1`: the Potency in [1] was > 11.4 µM (inactive); in assay [3], 10 µM (active); in [6] it was > 46 µM (inactive); in assay [7], > 46 µM (inactive); in assay [17] it was 5.01 µM (active). Further, the activity change, negative = inhibition in assay [2] was -26.7% (inactive); in assay [4], 14% (inactive); in assay [11], 6.48% (inactive). Moreover, in assay [5], the activity, negative = inhibition was 0.643% (inactive). The result in assay [8], in [9] and in assay [10] was inactive. Further, the Potency entry in assay [14], in [15] and in assay [13] was “inactive” in each case. In addition, the max response is -3.31% in [11] (setting [18]) and 0.275% in [11] (setting [19]).

As to `COc1ccc(-n2c(=O)c(-c3cn(C)c4ccccc34)nc3cnc(OC)nc32)cc1`, the Potency was > 11.4 µM (inactive) in [1], > 9.22 µM (inactive) in [6], > 46 µM (inactive) in [7] and 1.58 µM (active) in [17]. Besides, the results for the activity change, negative = inhibition in assay [2], in [4] and in [11] were -6.77% (inactive), -7.96% (inactive) and -13.3% (inactive), respectively. For the same molecule, the Potency entry in assay [3], in [14], in assay [15] and in assay [13] was “inactive” each time. For the same molecule, the activity, negative = inhibition in [5] was 5.87% (inactive). In assay [8], the outcome was inactive. For the same molecule, the max response is 4.94% in assay [11] (setting [18]) and -9.54% in [11] (setting [19]).

Values taken from PubChem BioAssay (NCATS).
